Sampled rows, rich in hits. Any-hit rate of the full collection: about 4.8%.
APP 5'UTR act – activators of APP 5'UTR luciferase reporter, primary screen, SH-SY5Y cells; SH-SY5Y APP 5'UTR luciferase reporter, luminescence; zero percent = DMSO vehicle wells; 1% of 190,000 active; activation, % at 2 µM;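 active = activation above a set limit, based on mean plus 3 SD of controls, cut at about 140% in these data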
Hsp70 act – Hsp70 transcriptional activators, primary screen, cell-based, HeLa, Hsp70 promoter luciferase, luminescence, 10 µM; 0.04% of 200,000 active; HeLa Hsp70 promoter luciferase reporter; scaled: vehicle 0, proteasome-inhibitor control 100%; AID 1203, 2008; activation, % at 10 µM;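 active = activation above the mean across all tested compounds plus 3 SD, cutoff set per campaign, cut at about 5.5% in these data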;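 note: 100% = MG132 at 30 µM as the positive control and 0% = DMSO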
NF-kB neuron act – activators of NF-kB expression in neurons, primary screen, cell-based, HTS; 1.6% of 190,000 active; fold change at 12.5 µM; human neuronal cells, NF-kB reporter expression; hits give high values; AID 1239, 2008; in the data active = fold change above about 3.3
STAT1 activator – STAT1 signaling activators, primary screen, cell-based, HTS, luciferase reporter | NIH 3T3 STAT1-luciferase reporter, IFN-gamma, luminescence; 100% = IFN-gamma alone, no compound | activation (% of control), % at 5.5 µM | 2.6% of 200,000 active | AID 932, 2007;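 active = activation above the screen-wide mean activation plus 3 SD, cut at about 130% in these data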;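 note: raw ratio to IFN-gamma control signal so 100% means no change and 0% no light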
APP 5UTR inh – inhibitors of APP translation via 5'UTR reporter, primary screen, APP 5'UTR luciferase, SH-SY5Y cells; SH-SY5Y APP 5'UTR-luciferase reporter, luminescence; inhibition, % at 2 µM; 0.82% of 190,000 active; AID 1285, 2008;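 active = inhibition above a set limit, derived from the sample mean plus 3 SD, cut at about 45% in these data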
Wee1 stabilizer – Wee1 degradation inhibitors, primary screen, cell-based, HeLa, Wee1K328M-luciferase, luminescence; reporter increase, % at 5 µM; Wee1-like protein kinase (Homo sapiens), P30291; HeLa Luc-Wee1K328M stability; 100% = proteasome inhibitor MG132 effect; AID 1321, 2008; 1.2% of 220,000 active;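 active = activation above the mean of all tested compounds plus 3 SD, set per screening run, cut at about 8.8% in these data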;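 note: cells exposed to compound for 20 h before luminescence read; 0% = DMSO alone and 100% = MG132 at 30 µM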
Target sequence (P30291 whole entry K328M): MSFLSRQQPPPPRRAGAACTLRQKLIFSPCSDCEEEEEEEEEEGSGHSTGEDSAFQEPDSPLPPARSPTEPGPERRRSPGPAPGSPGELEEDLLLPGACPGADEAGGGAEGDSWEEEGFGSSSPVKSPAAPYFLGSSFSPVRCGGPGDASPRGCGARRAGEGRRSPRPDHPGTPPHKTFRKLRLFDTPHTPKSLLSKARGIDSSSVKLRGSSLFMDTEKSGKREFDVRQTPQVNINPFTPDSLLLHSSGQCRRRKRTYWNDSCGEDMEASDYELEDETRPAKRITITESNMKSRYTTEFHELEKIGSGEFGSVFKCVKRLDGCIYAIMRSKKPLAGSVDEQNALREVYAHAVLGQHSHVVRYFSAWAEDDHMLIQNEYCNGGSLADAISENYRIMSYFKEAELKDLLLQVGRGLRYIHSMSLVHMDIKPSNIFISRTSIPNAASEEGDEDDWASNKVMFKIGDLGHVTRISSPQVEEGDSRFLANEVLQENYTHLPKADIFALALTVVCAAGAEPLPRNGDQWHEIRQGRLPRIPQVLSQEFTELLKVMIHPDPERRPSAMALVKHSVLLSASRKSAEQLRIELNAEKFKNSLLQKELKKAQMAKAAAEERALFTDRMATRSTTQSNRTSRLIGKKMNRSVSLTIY
STAT1 activ conf – STAT1 signaling activators, confirmation, cell-based, HTS, luciferase reporter. AID 1262, 2008. 97% of 1,200 active. activation (% of control), % at 5.7 µM. NIH 3T3 STAT1-luciferase reporter, IFN-gamma potentiation, luminescence; 100% = IFN-gamma EC80 alone, no compound. shares compounds with STAT1 activator;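 active = activation above a set limit carried over from the earlier primary STAT1 screen, cut at about 140% in these data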;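 note: simple ratio to median IFN-gamma plus DMSO wells so 0% means no light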
NFkB act STAT1ct – NF-kB reporter activators, TNF-alpha stimulated, counter-screen for STAT1 activator project, cell-based, HEK293T, luciferase luminescence; shares compounds with STAT1 activator; 100% = TNF-alpha with vehicle only; activation (% of control), % at 5.7 µM; 43% of 1,200 active;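 active = activation above the mean of solvent-only control wells plus 3 SD, set per campaign, cut at about 130% in these data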;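 note: TNF-alpha given at a submaximal dose yielding about 80% of full reporter signal; values are well signal over median control so 100% means no change and 0% no light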
STAT3 act 2 – STAT3 reporter activation by STAT1 hits, confirmation, counter-screen for STAT1 activator project, U3A cells, luciferase, luminescence; activation (% of control), % at 5.7 µM; shares compounds with STAT1 activator; IL-6; cells lack STAT1; 100 = IL-6 alone, no compound effect; 46% of 1,200 active;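 active = activation above the solvent-only control well mean plus 3 SD, set per plate batch, cut at about 110% in these data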;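 note: 0% = no luminescence and 100% = median IL-6 plus DMSO wells; higher means more STAT3 reporter activation so hits are non-selective activators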
* marks the source's active call; other numbers are inactive results; · = no result given.

SMILES | APP 5'UTR act | Hsp70 act | NF-kB neuron act | STAT1 activator | APP 5UTR inh | Wee1 stabilizer | STAT1 activ conf | NFkB act STAT1ct | STAT3 act 2
Clc1cccc(-c2nnc(-c3ccccc3)o2)c1 | 136* | 0 | 8.8* | 156* | -136 | 2 | 209* | 117 | 107
COc1ccc(/C=C/C(=O)Nc2ccccc2)cc1OC | 80 | 0 | 2.9 | 152* | -80 | -4 | 163* | 126 | 104
Clc1ccc(-c2cn3c(n2)-c2ccccc2C3)cc1Cl | 166* | 0 | 9.7* | 196* | -166 | 4 | 258* | 134* | 135*
Cc1cccc(/N=C/c2c(O)[nH]c3ccccc23)n1 | 122 | 0 | 3.4* | 158* | -122 | 1 | 171* | 112 | 124*
N/C(=N\OC(=O)c1ccc(F)cc1)c1ccccc1 | 94 | 0 | 3.5* | 157* | -94 | 1 | 196* | 128 | 116*
CCN(CC)c1ccc(NC(=O)c2cccc(C)c2OC)c(C)c1 | 98 | 0 | 4.2* | 152* | -98 | 3 | 175* | 137* | 106
COc1ccc(C(=O)Nc2sc(C)c(-c3ccccc3)c2C#N)cc1OC | 28 | 0 | 0.71 | 107 | -28 | 0 | · | · | ·
Fc1ccc2nc(Nc3nc4cc5c(cc4s3)OCO5)sc2c1 | 87 | 0 | 1.2 | 111 | -87 | 4 | · | · | ·
Cc1ccc(NS(=O)(=O)c2ccc(CCC(=O)NCCO)cc2)cc1 | 14 | 0 | 1.1 | 96 | -14 | -2 | · | · | ·
O=C(/C(C=Nc1ccc(F)cc1)=C(/O)c1ccco1)C(F)(F)F | 106 | 0 | 3.4* | 151* | -106 | 1 | 162* | 117 | 109
CC(C)Oc1cccc(C(=O)Nc2ccc(Br)cc2F)c1 | 139* | 0 | 6.1* | 162* | -139 | 9.1* | 209* | 119 | 91
Cc1ccc([N+](=O)[O-])cc1NC(=O)c1ccccc1 | 0 | 0 | 1.1 | 98 | 0 | 4 | · | · | ·
O/N=C/c1ccc(OCc2ccccc2)c(Cl)c1 | 117 | 0 | 5.4* | 162* | -117 | 6 | 203* | 134* | 119*
Cc1ccc2nc(/C=C/c3cccc(F)c3)ccc2c1 | 214* | 0 | 7.4* | 194* | -214 | 0 | 259* | 150* | 116*
CCOC(=O)c1c(-c2ccc(OC)cc2)csc1NC(=O)CSc1ncnc2sccc12 | 18 | 0 | 0.85 | 91 | -18 | 6 | · | · | ·
CSc1ccc(-c2nnn(CC(=O)NCc3ccccc3)n2)cc1 | -3 | 0 | 1.5 | 108 | 3 | -1 | · | · | ·
Cc1cnc(NC(=O)c2sc3ccccc3c2Cl)s1 | 107 | 0 | 4.6* | 159* | -107 | 5 | 172* | 71 | 79
CCOC(=O)/C(C#N)=C\C=C1C=CN(C)C=C1 | 74 | 0 | 3.1 | 154* | -74 | 4 | 162* | 123 | 115*
CC1=NN(c2nc(-c3ccc(F)cc3)cs2)C(=O)C1 | 15 | 0 | 1.2 | 101 | -15 | 3 | · | · | ·
CCC(N=c1cc(-c2ccc(OC)cc2)oc2ccc(C)cc12)C(=O)O (centres undefined) | 147* | 0 | 3.1 | 164* | -147 | 2 | 137* | 120 | 99
COc1ccc(CN(CCC#N)CCC2(c3ccccc3)CC(C)N(C)CC2C)cc1OC (centres undefined) | · | · | · | · | · | -1 | · | · | ·
CCCCCCC(=O)N(O)C1CC(=O)N(c2ccc(C)cc2)C1=O (centres undefined) | 2 | 0 | 1.2 | 80 | -2 | -2 | · | · | ·
COc1ccc(NC(=O)c2cc3c(=O)n4ccccc4nc3n2C)c(OC)c1 | 21 | 0 | 1.3 | 107 | -21 | 0 | · | · | ·
Cn1ccnc1SCC(=O)Nc1ccc2ccccc2c1 | 105 | 0 | 4.4* | 140* | -105 | -1 | · | · | ·
Cc1ccc(NCc2nc3ccccc3n2C)cc1 | 175* | 0 | 5.3* | 153* | -175 | 5 | 183* | 133 | 190*
SMILES | APP 5'UTR act | Hsp70 act | NF-kB neuron act | STAT1 activator | APP 5UTR inh | Wee1 stabilizer | STAT1 activ conf | NFkB act STAT1ct | STAT3 act 2
O=C(NNC(=S)Nc1ccc(Br)cc1Cl)c1ccncc1 | 0 | 0 | 0.97 | 106 | 0 | -1 | · | · | ·
Cc1c(C(=O)NCC2CCCO2)oc2ccc3c(c12)C(=O)CC(C)(C)O3 (centres undefined) | 156* | 1 | 3.4* | 155* | -156 | 4 | 209* | 122 | 126*
COc1ccc(C(=O)Nc2ccccn2)cc1 | 2 | 0 | 1.2 | 99 | -2 | 1 | · | · | ·
O=C1CSC(c2cccs2)N1c1ccccc1 (centres undefined) | 9 | 1 | 1.1 | 102 | -9 | 0 | · | · | ·
O=C(NC(=S)Nc1ccc2c(c1)OCCO2)c1cccc(Br)c1 | 91 | 0 | 4.8* | 153* | -91 | 2 | 176* | 133* | 118*
c1coc(CNc2nc(-c3ccncc3)cs2)c1 | 45 | 0 | 1.5 | 101 | -45 | -3 | · | · | ·
COc1ccc(C2=NN(C(C#N)c3ccc(OC)cc3)C(c3ccccc3)C2)cc1 (centres undefined) | 109 | 0 | 6* | 172* | -109 | -2 | 128 | 129 | 100
O=C(CSc1ccccc1)N1CCC(N2CCC(C(=O)N3CCCC3)CC2)CC1 | 9 | 0 | 1.1 | 112 | -9 | 3 | · | · | ·
CCCC(=O)Nc1nc(-c2ccc3c(c2)OCCO3)cs1 | 141* | 0 | 4.5* | 158* | -141 | 3 | 181* | 143* | 104
CCOc1ccc(C(=O)Nc2ccc(Cc3ccncc3)cc2)cc1Br | 12 | 0 | 0.89 | 93 | -12 | -2 | · | · | ·
Clc1cccc(-c2nnc(-c3ccno3)o2)c1 | · | · | · | · | · | 8 | · | · | ·
O=C(NC1CCS(=O)(=O)C1)N1CCCCC1 (centres undefined) | 7 | 0 | 0.98 | 100 | -7 | -1 | · | · | ·

Screens (PubChem)
